Source: PMC4336329 (PLoS ONE, 2015)
Screen size: about 310,000 compounds; about 14,000 (4.5%) showed an effect of 50% or more. The effect is printed as a negative number. The entries come from a sample that favours strong results as a whole.

Molecular target: human ether-à-go-go-related gene (hERG) potassium channel (human, UniProt Q12809)
Assay: primary screen, population patch clamp on CHO cells stably expressing hERG; higher = less effect of the substance
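Also: peak tail current of the secondary pulse compared with the same well before compound.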

Chain of human ether-à-go-go-related gene (hERG) potassium channel (Q12809 whole entry, looked up): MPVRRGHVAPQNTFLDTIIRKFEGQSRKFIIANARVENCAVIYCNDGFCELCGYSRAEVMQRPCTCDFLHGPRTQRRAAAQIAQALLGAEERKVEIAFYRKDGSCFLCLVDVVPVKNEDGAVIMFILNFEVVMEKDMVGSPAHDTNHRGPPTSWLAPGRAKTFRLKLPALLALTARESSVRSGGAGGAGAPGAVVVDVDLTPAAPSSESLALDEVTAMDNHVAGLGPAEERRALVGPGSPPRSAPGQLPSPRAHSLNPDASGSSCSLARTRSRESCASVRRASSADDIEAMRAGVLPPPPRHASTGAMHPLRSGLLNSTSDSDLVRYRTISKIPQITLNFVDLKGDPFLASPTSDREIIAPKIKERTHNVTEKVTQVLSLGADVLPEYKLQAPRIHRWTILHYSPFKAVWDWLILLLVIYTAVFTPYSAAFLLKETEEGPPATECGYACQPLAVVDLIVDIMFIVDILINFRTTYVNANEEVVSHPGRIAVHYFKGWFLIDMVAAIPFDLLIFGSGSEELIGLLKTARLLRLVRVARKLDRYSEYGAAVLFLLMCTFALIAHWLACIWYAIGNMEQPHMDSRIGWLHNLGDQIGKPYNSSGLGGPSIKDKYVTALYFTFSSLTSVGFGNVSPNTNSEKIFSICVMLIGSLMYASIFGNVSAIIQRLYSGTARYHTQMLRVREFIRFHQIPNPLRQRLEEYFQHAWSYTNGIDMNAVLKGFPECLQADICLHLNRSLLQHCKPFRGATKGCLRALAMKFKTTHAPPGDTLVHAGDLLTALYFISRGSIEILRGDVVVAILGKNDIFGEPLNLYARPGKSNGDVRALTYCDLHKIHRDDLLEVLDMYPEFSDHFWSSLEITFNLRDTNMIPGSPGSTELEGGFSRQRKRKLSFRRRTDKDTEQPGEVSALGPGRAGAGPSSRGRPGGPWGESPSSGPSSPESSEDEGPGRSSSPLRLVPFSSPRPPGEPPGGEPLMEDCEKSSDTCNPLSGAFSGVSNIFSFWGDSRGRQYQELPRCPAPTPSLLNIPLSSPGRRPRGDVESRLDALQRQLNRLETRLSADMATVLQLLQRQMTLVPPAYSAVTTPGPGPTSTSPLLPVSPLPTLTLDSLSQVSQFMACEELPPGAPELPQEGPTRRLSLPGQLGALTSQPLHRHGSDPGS

Row | Compound | hERG current change (%, negative = inhibition) at 10uM [%]
1 | CCOP(=O)(OCC)C(NC(=O)Nc1ccc(Cl)cc1)C(=O)N(CC)CC (centres unmarked) | -13.4
2 | O=C(Nc1ccnn1C1CCN(CC2CC=CCC2)CC1)c1ccccc1Cl (centres unmarked) | -70.7
3 | CCCCOc1ccc(CN2CCC(O)CC2)cc1 | 3.42
4 | CCCCS(=O)CC(CS(=O)CCCC)OC(=O)c1ccc(C)cc1 (centres unmarked) | -49.2
5 | O=C1CCC(C(=O)Nc2ccc(Cl)cc2)N1 (centres unmarked) | 28
6 | COc1cccc(CN(C)CC(=O)NCc2ccc(F)cc2)c1OC | 6.98
7 | O=C1N(Cc2cccc(Cl)c2)C[C@@H]2C[C@@H](c3cccn3-c3nccs3)N3CCC[C@@]123 | -68
8 | Cc1noc(NC(=O)c2ccccc2C(F)(F)F)c1C#N | -46
9 | Cc1csc2ncnc(N3CCN(C(=S)Nc4ccc(C(F)(F)F)cc4)CC3)c12 | -16.7
10 | Cc1ccc(C(=O)NCc2ccccc2F)cc1S(=O)(=O)N1CCCC1 | 4.12
11 | Cc1c(C(=O)NCCCN2CCOCC2)sc2nc(-c3ccc(F)cc3)cn12 | -60.9
12 | CCN(CC)CCNC(=O)c1sc2nc(-c3ccccc3)cn2c1C | -67.4
13 | CCc1nc(NCCCn2ccnc2)c2oc3ccccc3c2n1.Cl | -56.1
14 | O=C(N/N=C/c1ccc(O)cc1)/C(=C/c1ccc([N+](=O)[O-])cc1)NC(=O)c1ccccc1 | 8.54
15 | O=C(/C=C/c1cn(CC(O)CN2CCCCC2)c2ccccc12)c1cccs1 (centres unmarked) | -54.4
16 | CC(=O)c1ccccc1OCc1ccc(C(=O)c2ccccc2)cc1 | -51.7
17 | CCCc1cc(=O)[nH]c(SC(C)C(=O)Nc2ccc3c(c2)OCCO3)n1 (centres unmarked) | -7.38
18 | O=c1c2c3nc4ccccc4nc3n(CC3CCCO3)c2ncn1CCc1ccccc1 (centres unmarked) | -5.67
19 | OCCCNCc1cccc2ccccc12 | -15.8
20 | COc1ccc(Cn2c(=N)c(C(=O)NC3CCCCC3)cc3c(=O)n4ccccc4nc32)cc1 | -68.9

Row | Compound | hERG current change (%, negative = inhibition) at 10uM [%]
21 | Cc1c(C(=O)NCc2ccccn2)sc2nc(-c3ccc(F)cc3)cn12 | -10.2
22 | Cc1ccc(/C=N/NC(=O)CSc2nnc(-c3ccccc3)n2-c2ccc(Cl)cc2)o1 | -21.8
23 | COc1ccc(S(=O)(=O)NC2CCCC2)cc1C(N)=O | 4.15
24 | COc1ccc(NC(=O)N2CCC(n3nnc4cc(C)ccc43)CC2)cc1 | -11.3
25 | COc1cc(C(=O)NCc2nnc(SCC(=O)NCc3ccccc3)o2)cc(OC)c1OC | 17.6
26 | O=C(NCCCNC(=O)c1ccc(Cl)cc1Cl)c1ccccn1 | -2.08
27 | O=C(NCC(c1cccnc1)N1CCOCC1)C1CCCCC1 (centres unmarked) | 5
28 | CCOC(=O)/C(=C\c1c[nH]c2ccccc12)NC(C)=O | 0.157
29 | CN1CCN(C(=O)CN(Cc2ccccc2)S(C)(=O)=O)CC1 | 25.7
30 | CCOc1nc(Nc2ccc([N+](=O)[O-])cc2)nc(NC(C)(C)C)n1 | 12.2
31 | COc1ccc(OC)c(CNCc2ccc3c(c2)OCO3)c1.O=C(O)C(=O)O | -4.43
32 | O=C(CCc1nnc2ccc(NCCCN3CCCC3=O)nn12)NCc1ccccc1Cl | -1.05
33 | O=C(c1ccc(F)cc1)N1CCC(C(=O)N2CCN(Cc3ccc4c(c3)OCO4)CC2)CC1 | -10.5
34 | COc1ccc(CNC(=O)CN(C)Cc2ccc(C(C)(C)C)cc2)cc1.O=C(O)C(=O)O | -4.44
35 | O=C(COC(=O)C1CCN(S(=O)(=O)c2ccccc2C(F)(F)F)CC1)NCc1ccc(F)cc1 | -8.33
36 | COc1ccc(N2CCN(C(=O)CCCSc3nc4ccccc4[nH]3)CC2)cc1 | -62.3
37 | Cc1ccc(CSc2ccc3nnc(-c4cccnc4)n3n2)cc1 | -79.3
38 | O=c1c2ccccc2[nH]c(=S)n1-c1ccc2c(c1)OCO2 | 13.1
39 | Cn1c(=O)c2c(nc(Br)n2CCCc2ccccc2)n(C)c1=O | -9.05
40 | O=C(Cc1ccc(Cl)cc1Cl)OCC(=O)N1CCN(C(=O)c2ccco2)CC1 | -57.6

Row | Compound | hERG current change (%, negative = inhibition) at 10uM [%]
41 | O=C(c1cccc(Cl)c1)N1CCN(C(=O)c2ccco2)CC1 | -8.43
42 | CCOC(=O)C1CCCN(Cc2cccc(Cl)c2)C1 (centres unmarked) | -8.02
43 | CCC(=O)Nc1nc2ccccc2n1CCN(CC)CC | -14.1
44 | C[C@@H](NC(=O)c1nc[nH]c1C(=O)NC1CCN(C(=O)OC(C)(C)C)CC1)c1ccccc1 | -14.4
45 | Cc1ccc(OCC(=O)N2CCN(Cc3cccnc3)CC2)cc1.O=C(O)C(=O)O | 17.7
46 | CCOCCCn1c(SCc2nc3ccccc3s2)nc2ccccc2c1=O | -2.07
47 | COc1ccc(CNCCC(c2ccc(OC)cc2)c2ccccc2OC)cc1 (centres unmarked) | -74.2
48 | Cc1ccc(NC(=O)C2CCCN2C(=O)c2cccs2)cc1C (centres unmarked) | -25.5
49 | CCSC1=C(C#N)C(c2cccc(O)c2)CC(=O)N1 (centres unmarked) | 2.7
50 | O=C(CCc1nnc(Cc2ccc(-c3ccccc3)cc2)o1)NCC1CC1 | -4.72
51 | CCCNC(=O)Cc1ccsc1 | 9.93
52 | Cc1nc2ccccc2c(=O)n1-c1ccc(Cl)cc1Cl | -0.324
53 | O=C(Nc1ccc(Cl)c(C(F)(F)F)c1)N1CCCC(O)C1 (centres unmarked) | 10.9
54 | CCn1nnc(-c2ccccc2NC(=O)c2ccc(-n3cnnn3)cc2)n1 | -21.9
55 | COc1ccc(OCC(O)CNC(=O)c2ccccc2)cc1 (centres unmarked) | 9.92
56 | O=C(CCNC(=O)c1ccccc1Cl)Nc1cccc(S(=O)(=O)N2CCOCC2)c1 | 0.307
57 | O=C(NC(=S)Nc1cc(C(F)(F)F)ccc1N1CCOCC1)c1ccco1 | 3.6
58 | COc1ccccc1N1CCN(S(=O)(=O)Cc2ccccc2Cl)CC1 | -2.74
59 | Cc1ccsc1C(=O)C1CCCN(Cc2cccc(OCCO)c2)C1 (centres unmarked) | -16.3
